An excerpt weighted towards active compounds, which were near 19% of everything screened.
SW480 rerep: DNA re-replication induction in SW480 cells | SW480 DNA re-replication, Hoechst DNA content imaging, 48 h | Potency, µM (top dose mostly 46.1 µM), without a hit: at the highest dose re-replication activation, most hits filed as activators | hit rate 1.8% among 340,000 | AID 624297; further: potency means the concentration at half of the fitted maximal effect; % of control where 0% means no effect; nearly all actives have a fitted effect of over 55% in size
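First, 250 cells per well were seeded. Next, compound or vehicle (23 nL) was pinned in, plates sat 48 hr at 37 C. Finally Hoechst was added for 40 min before fluorescence scanning.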
IL-1B inflam inh: inflammasome signaling inhibition, IL-1 beta readout; activity change, % at 57.5 µM; hit rate 4.7% among 360,000; THP-1 LPS/ATP IL-1B secretion, AlphaLISA, 16 h; stronger effect = lower value; in the data active means activity change below about -50%; inconclusive means mostly about -30% to -49%; further: on the % scale 0 is the no-effect control and ±100 the full control effect
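Secreted IL-1B measured by AlphaLISA bead assay after 16 h compound exposure of THP-1 cells; compounds (final up to 57.5 uM) added 1 h before LPS (250 ng/mL) and ATP (1.25 mM) stimulation; lower signal means less secretion.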
BCR signal inh: blocks chronic active B-cell receptor signaling. ABC-DLBCL IkBa-CBG/CBR reporter, luminescence ratio, 4 h. hit rate 0.05% among 340,000. Potency, µM (top dose mostly 46.1 µM), without a hit: top-dose activity change, negative = inhibition, most hits filed as inhibitors; active means well fitted inhibition curve with a large enough effect in the signal ratio, with a control signal flat, not every such curve was filed as active; inconclusive means small, poorly fitted or top-dose-only effect, or effect the other way, or a change in a side signal; the % refers to the signal ratio;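 further: potency means the concentration at half of the fitted maximal effect; plate controls were basal doxycycline-induced cells for no effect and cells given 10 µM MG132 for full effect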
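TMD8 human ABC-DLBCL cells with doxycycline-inducible IκBα–green luciferase fusion and unfused red luciferase, in 0.5% FBS medium; compounds up to 46 uM, 4 h at 37C. Green/red luminescence ratio, filter-overlap corrected, fitted to concentration-response curves.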
TDP1 cell noCPT: qHTS for Inhibitors of human tyrosyl-DNA phosphodiesterase 1 (TDP1): qHTS in cells in absence of CPT. DT40 Tdp1-/- hTDP1 cells, no CPT, ATP luminescence, 48 h. Potency, µM (doses to about 46.2 µM), inactives show at the top dose activity change, negative = growth inhibition, most hits filed as inhibitors. hit rate 15% among 420,000. AID 686978, 2013; further: potency means the concentration at half of the fitted maximal effect; on the % scale 0 is the no-effect control and ±100 the full control effect; nearly all actives have a fitted effect of over 55% in size
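Stably hTDP1-transfected Tdp1-null chicken DT40 cells were treated with library compounds minus camptothecin and grown for at least 48 hr at 37 °C, after which cellular ATP was quantified by luminescence.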
MCF10A rereplic: induces DNA re-replication in MCF 10a normal breast cells; MCF 10A DNA re-replication, Hoechst nuclear intensity, 48 h; Potency, µM (highest dose often 46.1 µM), for inactives: top-dose activity, positive = re-replication, usual class: activators; hit rate 2.9% among 350,000; AID 624296; further: potency means the concentration at half of the fitted maximal effect; % of control where 0% means no effect; nearly all actives have a fitted effect of over 50% in size
TDP1 cell CPT: growth inhibition of DT40 Tdp1-/-;hTDP1 cells with camptothecin (screen for TDP1 inhibitors). hit rate 12% among 420,000. chicken DT40 Tdp1-/-;hTDP1 cells + 20 nM CPT, ATP luminescence, 48 h. Potency, µM (highest dose often 46.2 µM), inactives show at the top dose activity change, negative = growth inhibition, most hits filed as inhibitors; further: potency means the concentration at half of the fitted maximal effect; on the % scale 0 is the no-effect control and ±100 the full control effect; nearly all actives have a fitted effect of over 55% in size
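Cell growth measured by CellTiter-Glo luminescence after a minimum 48 h, 37 C compound exposure with 20 nM CPT in Tdp1-knockout DT40 cells stably expressing hTDP1, seeded 400/well; qHTS titration format.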
Starred values were filed as active, the others as inactive; u = inconclusive; x = no result given; [ ] = dose if it differs, or a comment. Unless noted, the call rests on the fitted dose curve; in most records, active means well fitted curve in the direction sought with a large enough effect; inconclusive means small, poorly fitted or top-dose-only effect, or another doubt; inactive means no such curve, though single readings can be large; an effect the other way counts as inactive or inconclusive.

SMILES	SW480 rerep	IL-1B inflam inh	BCR signal inh	TDP1 cell noCPT	MCF10A rereplic	TDP1 cell CPT
CCOC(=O)c1c(NCC2CCCO2)c2ccccc2[nH]c1=O (centres undefined)	-16%	-14	3%	-13%	-1%	-11%
COc1ccc(-c2cc(C(=O)Nc3nc4c(C)cccc4s3)c3ccccc3n2)cc1OC	28%	-3	u	21µM*	u	16µM*
COc1ccc(CN2CCN(C(=O)c3ccc(S(=O)(=O)NCc4ccco4)cc3)CC2)cc1F	-8%	-13	-20%	u	19%	9.2µM*
O=C(NCC(=O)N1CCN(C/C=C/c2ccccc2)CC1)c1ccc(OC(F)F)cc1	-12%	-24	-1%	15µM*	1%	u
Cc1c(C2=CCN(S(=O)(=O)c3ccc(Br)cc3)CC2)c2ccccc2n1C	u	12	3%	u	u	u
O=C1c2[nH]nc(-c3ccccc3)c2C(c2ccccc2)N1c1cccc(C(F)(F)F)c1 (centres undefined)	x	x	x	16µM*	x	12µM*
COc1cccc(CNC(=O)[C@@H]2CCCN2C(=O)[C@H]2CCCCN2S(=O)(=O)c2ccc(OC)c(C)c2)c1	x	-3	x	21µM*	x	u
O=C1[C@H]2[C@H](C=CC[C@H]2C(=O)N2CCN(c3ccccc3)CC2)CCN1Cc1ccccc1	-3%	2	x	14µM*	-1%	u
COc1ccc(-c2cc3nc(-c4ccccc4)cc(N4CCC5(CC4)OCCO5)n3n2)cc1	23µM*	-6	-2%	u	20%	26µM*
CCOc1ccc(NC(=S)NC23CC4CC(CC(C4)C2)C3)cc1	25%	12	1%	u	-2%	u
O=S1OC(c2ccccc2)c2cc(Cl)ccc21 (centres undefined)	-6%	-111*	u	-18%	-65%	-17%
OCCNc1nc(Nc2ccc(Cl)cc2)nc(N2CCCC2)n1	2%	x	x	x	16%	x
COC(=O)c1ccc(/C=N/NC(=S)NC(C)C)cc1	16µM*	-7	-1%	u	u	u
Cc1c(Cc2ccc3c(c2)OCO3)sc(NC(=O)c2cccc3ccccc23)c1C(N)=O	u	-15	-6%	u	u	u
Cc1nc2sccn2c1CN1CCOc2ccc(CN3C[C@@H](C)O[C@@H](C)C3)cc2C1	x	x	x	8.2µM*	x	10µM*
COC(=O)N1C(=O)[C@@](c2ccccc2)(C2CCCCC2)N1C(=O)OC	-15%[9.22 µM]	-103*	u	18µM*	15µM*	u
CS(=O)(=O)N1CCN(c2nnc(-c3ccccc3)c3ccccc23)CC1	-1%	-61*	-2%	-23%	1%	-15%
COC(=O)c1cc(NC(=O)C(C)c2ccc(CC(C)C)cc2)ccc1O (centres undefined)	u	-21	u	u	15µM*	21µM*
COc1cc(-c2ccc(N3C(c4ccsc4)=Cc4ccc(F)cc4C3c3c[nH]c4ccc(C#N)cc34)cc2)cc(OC)c1OC (centres undefined)	x	6	x	u	x	u
Cc1cccc(CCNC(=O)C2CCN(S(=O)(=O)c3ccccc3)CC2)c1	-4%	0	-3%	u	3%	-4%
Cc1nn(Cc2ccc([N+](=O)[O-])cc2)c(=O)n1N(C)c1ncc(C(F)(F)F)cc1Cl	-2%[9.22 µM]	-3	-7%	11µM*	5%	u
Cc1ccc(S(=O)(=O)N2CCc3ccccc3CC2)cc1	15%	-85*	x	u	u	-5%
COc1ccc(-c2c(C(C)=O)c(C)nc3sc4c(=N)n(N)cnc4c23)cc1	u	-25	-4%	u	-56%	26µM*
Cc1ccc(-c2c3c(=O)n(C)c(=O)n(C)c3cn2Cc2ccccc2)cc1	2%	-27	-2%	u	u	u
COc1ccc(NC(=O)CN2CCCCCC2)cc1OC	-16%	12	-2%	-4%	2%	9%
SMILES	SW480 rerep	IL-1B inflam inh	BCR signal inh	TDP1 cell noCPT	MCF10A rereplic	TDP1 cell CPT
COc1ccc(CCNC(=O)C2CCCN(c3nc(C)cc(C)n3)C2)cc1 (centres undefined)	-13%	13	1%	-6%	5%	6%
COc1ccc2c(=O)c(C(=O)NCCc3ccccc3)c[nH]c2c1	-2%	13	u	u	-2%	16µM*
CC(=O)c1ccc(NC(=O)Cn2c3ccccc3c3nc(=O)cc(C)n32)cc1	-12%	72	-30%	8%	0%	-8%
CN(c1ccccc1)S(=O)(=O)c1ccc(C(=O)Nc2ncccc2O)cc1	-112%	-1	-6%	u	4%	u
Cc1c(C(=O)N2CCN(S(=O)(=O)c3ccccc3)CC2)oc2ccc(Br)cc12	-7%	-27	3%	u	10%	-9%
CC1=C(C(=O)OCc2ccccc2)C(c2ccc3c(c2)OCO3)NC(=O)N1CCCC(=O)O (centres undefined)	-92%	49	x	0.15µM*	-1%	u
Cc1ccc2c(c1)CCCN2C(=O)c1cnn2c1NC(=C1CC1)C=C2C(F)F	x	x	x	10µM*	x	10µM*
O=C(Nc1ccc(F)c(Cl)c1)Nc1nnc([C@H]2C[C@H](O)[C@@H](CO)O2)s1	x	0	x	-26%	x	u
COc1ccc(CNC(=O)c2cc(-c3cccs3)nc3ccccc23)c(OC)c1	x	x	x	u	x	2.6µM*
O=C(CCN1C(=O)c2ccccc2C1=O)N1CCN(c2ccccn2)CC1	-14%	-4	u	-12%	-3%	0%
CNC(=O)COc1coc(CN2CCN(C(=O)c3ccco3)CC2)cc1=O	-7%	4	-6%	16%	0%	-10%
COc1ccc(-c2csc(NC(=O)C3CC(=O)N(Cc4ccco4)C3)n2)cc1 (centres undefined)	0%	-61*	4%	21µM*	5%	u
O=C(Cc1cccc(NC(=O)C2CCCN(C(=O)CCc3ccccc3)C2)c1)Nc1ccc(C(=O)N2CCOCC2)cc1 (centres undefined)	-11%	2	x	u	2%	u
NC(Cc1ccc(C(F)(F)F)cc1)c1csc(Nc2ccc(C(=O)NCc3ccco3)cn2)n1 (centres undefined)	x	-13	x	u	x	15µM*
Cn1c(-c2cccc(Br)c2)cnc1NCc1ccccc1O	-3%	-69*	3%	u	16%	5%
Cc1ccccc1Cn1c2ccccc2c2cnn(CC(=O)NCC(C)c3ccccc3)c(=O)c21 (centres undefined)	x	x	x	-44%	x	u
Cc1c(C(=O)N2CCN(CC(=O)Nc3ccccc3Cl)CC2)oc2ccc(Br)cc12	-11%	7	-1%	-7%	23µM*	u
O=S(=O)(c1cccc(-c2nc3n(n2)Cc2ccccc2-3)c1)N1CCCC1	u	-23	3%	u	23%	21µM*
CCN(C(=O)c1cc2c(s1)-c1ccccc1OC2)c1cc(Cl)ccc1OC	x	x	x	10µM*	x	21µM*
CC(=O)c1c(C)oc2ccc(N(C(=O)Oc3ccccc3)S(=O)(=O)c3ccc(C(C)(C)C)cc3)cc12	x	x	x	9.2µM*	x	5.2µM*
COC(=O)C[C@H]1C=C[C@@H](NC(=O)C2CC2)[C@@H](CO)O1	x	22	x	3%	x	3%

Screens (PubChem BioAssay)
